Hits are enriched below; roughly 4.1% of the tested compounds scored in any of these assays.
hgDAF12 agonist – H. glycines DAF-12 receptor agonists, primary screen, cell-based, luminescence, HEK293, GAL4 fusion, UAS-luciferase; HEK293 GAL4-hgDAF12 UAS-luciferase reporter, agonist luminescence; normalized to butyrate control; activation, % at 6.8 µM; hit rate 1.8% among 370,000; Nuclear hormone receptor DAF-12 (Heterodera glycines), GAL4 fusion;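 active means activation above a cutoff set at the mean of all screened compounds plus 3 SD, cut at about 10% in these data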;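 further: 0% = DMSO wells and 100% = sodium butyrate wells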
ssDAF12 agonist – S. stercoralis DAF-12 nuclear receptor activators, primary screen, cell-based, luminescence, HEK293, GRIP1 co-expression, lit1-tk-luc; AID 652126, 2013; Nuclear hormone receptor DAF-12 (Strongyloides stercoralis); activation, % at 6.8 µM; hit rate 1% among 370,000; HEK293 ssDAF-12/GRIP1 lit1-tk-luc reporter; % of 3 µM dafachronic acid response;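 active means activation above the mean over all tested compounds plus 3 SD, cut at about 0.9% in these data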;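 further: 0% = DMSO-only wells and 100% = 3 µM delta7-dafachronic acid wells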
DAX1 inh-1 – DAX1 (NR0B1) inhibitors, primary screen, cell-based, HEK293, Gal4-DAX1, luciferase luminescence | Nuclear receptor subfamily 0 group B member 1 (Homo sapiens), P51843 | inhibition, % at 6.75 µM | HEK293 Gal4-DAX1 luciferase reporter | hit rate 0.99% among 340,000;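 active means inhibition above the mean over all tested compounds plus 3 SD, cut at about 4.2% in these data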;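 further: 0% = DAX1-transfected cells with DMSO and 100% = empty-vector control cells with DMSO; inhibition shows as a rise in luminescence from relieved DAX1 repression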
Target sequence (P51843 207-470 limits assumed): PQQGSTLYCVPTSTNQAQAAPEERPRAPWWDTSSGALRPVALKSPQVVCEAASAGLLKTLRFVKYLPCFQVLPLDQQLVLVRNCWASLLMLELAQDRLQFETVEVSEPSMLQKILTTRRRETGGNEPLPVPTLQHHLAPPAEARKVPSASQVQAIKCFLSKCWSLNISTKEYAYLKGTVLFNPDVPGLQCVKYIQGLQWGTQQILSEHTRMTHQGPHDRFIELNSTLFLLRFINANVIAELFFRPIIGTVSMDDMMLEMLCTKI
DAX1 inh-2 – DAX1 (NR0B1) inhibitors on StAR promoter, primary screen, cell-based, luminescence, SF-1 (NR5A1), full-length DAX-1. HEK293T StAR-luciferase reporter, SF-1/DAX-1 repression relief. inhibition, % at 6.8 µM. hit rate 1.1% among 370,000. AID 652010, 2013;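 active means inhibition above the mean over all tested compounds plus 3 SD, cut at about 3.6% in these data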;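 further: 0% = DAX-1 cells with DMSO and 100% = cells lacking DAX-1 with DMSO; higher inhibition means more luminescence from relief of DAX-1 repression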
hcDAF12 agonist – H. contortus DAF-12 nuclear receptor activators, primary screen, cell-based, luminescence, HEK293, lit1-tk-luc reporter | hit rate 1.4% among 370,000 | activation, % at 6.8 µM | HEK293 hcDAF-12 lit1-tk-luc reporter; 0% DMSO, 100% Δ7-dafachronic acid;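 active means activation above the mean of all tested compounds plus 3 SD, cut at about 5.5% in these data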;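 further: 100% = response to 3 µM Δ7-dafachronic acid high control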
LXRb hcDAF ctr – LXR agonists, Gal4 luciferase reporter, confirmation, counter-screen for hcDAF-12 agonist project, cell-based, luminescence, HEK293, H. contortus campaign; shares compounds with hcDAF12 agonist; HEK293 Gal4-LXR tk-luc reporter, 24 h; normalized: DMSO 0%, positive control 100%; activation, % at 6.8 µM; 3,400 tested, under 10 active; AID 743027, 2013;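 active means mean percent activation of the reporter above a cutoff set as the average over tested compounds plus their standard deviation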
hcDAF12 ag – H. contortus DAF-12 receptor agonists, confirmation, cell-based, luminescence, HEK293, lit1-tk-luc, triplicate | shares compounds with hcDAF12 agonist | HEK293 hcDAF-12 lit1-tk-luc reporter; % of Δ7-dafachronic acid response | activation, % at 6.8 µM | hit rate 61% among 3,400 | AID 743032, 2013;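 active means mean activation across triplicate tests above the threshold derived from the earlier primary screen, cut at about 5.5% in these data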;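 further: 0% = DMSO only wells and 100% = 3 µM Δ7-dafachronic acid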
hgDAF12 ag – H. glycines DAF-12 receptor agonists, confirmation, cell-based, luminescence, HEK293, GAL4-LBD fusion; shares compounds with hgDAF12 agonist; HEK293 GAL4-hgDAF12 luciferase reporter, agonist mode; percent of butyrate response; activation, % at 6.8 µM; hit rate 80% among 3,300; AID 743050, 2013;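 active means mean activation over triplicate wells above the hit cutoff derived from the earlier primary screen, cut at about 11% in these data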;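 further: 0% = DMSO low control and 100% = 2 mM sodium butyrate high control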
LXR ag 2 – LXR agonists, Gal4 luciferase reporter, confirmation, counter-screen for hgDAF-12 agonist project, cell-based, luminescence, HEK293, H. glycines campaign | 3,300 tested, under 10 active | activation, % at 6.8 µM | AID 743051, 2013 | shares compounds with hgDAF12 agonist | 24 h;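 active means mean activation of the triplicate above a set limit carried over from the primary screen, none filed active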
Numbers without * were called inactive; . = not tested or not shown.

SMILES | hgDAF12 agonist | ssDAF12 agonist | DAX1 inh-1 | DAX1 inh-2 | hcDAF12 agonist | LXRb hcDAF ctr | hcDAF12 ag | hgDAF12 ag | LXR ag 2
COc1ccc2c(c1)NP(=S)(Oc1ccccc1)N2 (stereo unspecified) | 13.3* | -0.1 | 4.1 | 0.9 | 4.9 | . | . | 8.1 | 0.2
CCCCn1c(=O)c(C(=O)Nc2ccccc2F)c(O)c2ccccc21 | 0.3 | 0.2 | 0.2 | -0.1 | 7.0* | 0.0 | 6.1* | . | .
Cc1cc(C(=O)CS(=O)(=O)c2ccccc2)cc(C)c1OC(=O)N(C)C | 13.8* | -0.1 | 3.3 | 4.0* | 3.8 | . | . | 9.0 | 0.6
Cc1ccc(-n2c(O)c(C=Nc3ccccc3N)c(=O)[nH]c2=O)cc1C | 9.8 | 0.7 | 0.7 | 4.4* | 7.8* | -0.1 | 2.8 | . | .
COc1ccccc1N | -3.2 | -1.7 | . | 0.0 | -1.4 | . | . | . | .
Cc1cc(N2CCNC[C@H]2C)ccc1N1CCN[C@@H](C)C1 | 1.1 | -1.5 | . | 1.9 | 0.6 | . | . | . | .
CC1=CC(O)C(O)C2(C)C1CC1OC(=O)CC3C(C)C(O)C(=O)C2C13CO (stereo unspecified) | . | . | -1.2 | . | . | . | . | . | .
CC(=Nc1ccccc1N)c1c(O)n(C)c(=O)[nH]c1=O | 10.0 | 1.8* | 3.2 | 1.8 | 7.7* | -0.3 | 0.9 | . | .
CCCCn1c(O)c(C(CC)=NCCc2ccccc2)c(=O)[nH]c1=O | -2.6 | -0.9 | 0.5 | -0.4 | 0.2 | . | . | . | .
COc1ccc(-c2cc(=Nc3cccc(C(=O)O)c3)c3cc(C)ccc3o2)cc1 | 19.1* | 0.9* | -1.3 | 3.5 | 5.0 | . | . | 18.5* | 0.8
CN1C(=O)NC(=O)C(C)(C2=CCCCC2)C1=O (stereo unspecified) | 22.0* | -0.6 | 2.5 | 3.9* | 4.7 | . | . | 13.5* | 0.5
COc1cc(CNCCc2c[nH]c3ccccc23)cc(OC)c1 | 0.1 | -1.1 | 0.9 | 0.1 | 8.5* | -0.2 | 1.2 | . | .
Cc1cccc(C)c1-n1nnnc1C(c1ccnc2ccccc12)N1CCC2(CC1)C(=O)NCN2c1ccccc1 (stereo unspecified) | -3.6 | -1.6 | . | 2.2 | 2.4 | . | . | . | .
O=C(CCn1nc(-c2ccc(Cl)cc2)ccc1=O)N1CCC2(CC1)OCCO2 | 1.1 | -1.9 | 1.3 | -0.4 | -0.6 | . | . | . | .
COC(=O)C1=C(c2ccc(C(C)=O)cc2)C[C@@H]2CC[C@H]1N2C(=O)NC1Cc2ccccc2C1 | . | . | -0.4 | . | . | . | . | . | .
CCCCn1c(=O)c(C(=O)Nc2ccsc2C(=O)OC)c(O)c2ccccc21 | 2.7 | 0.3 | -0.4 | 0.6 | 7.2* | -0.1 | 5.3 | . | .

Screening data as filed in PubChem.
